Results: article PMC5700166
Changes are numbered by the printed parent chain.

Columns and labels:
Test in all cases: protein-binding microarray (PBM); PBM: ~300 nM protein, 6 mM HEPES pH 7.8, 80 mM KCl, 0.5 mM EDTA, 0.5 mM EGTA, 6% glycerol, 35 ng/ul poly-dIdC, 1% milk, 1 h, room temperature; Ap Aiptasia and Nv Nematostella (sea anemones) / Co Capsaspora / Aq Amphimedon (sponge) / Dm Drosophila / Hu human; RHD is the Rel homology domain; high values mean tight binding
Conditions in all cases: dsDNA, one strand shown
[1] = biological target: T1, GST-Ap-NF-kB RHD (Exaiptasia pallida (Aiptasia), UniProt A0A913YAJ5 2-422)
T1 sequence: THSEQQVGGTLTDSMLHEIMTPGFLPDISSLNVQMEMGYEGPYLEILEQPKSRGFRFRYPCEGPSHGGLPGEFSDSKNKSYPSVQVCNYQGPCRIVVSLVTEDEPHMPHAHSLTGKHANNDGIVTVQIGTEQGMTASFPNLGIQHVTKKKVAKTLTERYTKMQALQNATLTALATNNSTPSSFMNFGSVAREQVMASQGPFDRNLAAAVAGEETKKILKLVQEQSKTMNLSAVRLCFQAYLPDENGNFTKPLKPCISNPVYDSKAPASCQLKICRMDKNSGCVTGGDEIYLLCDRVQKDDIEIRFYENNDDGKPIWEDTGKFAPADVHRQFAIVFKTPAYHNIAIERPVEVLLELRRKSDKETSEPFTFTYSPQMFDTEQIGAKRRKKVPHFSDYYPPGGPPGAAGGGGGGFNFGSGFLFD

[2] = biological target: T2, GST-Nv-NF-kB (Cys allele) (Nematostella vectensis, UniProt E5G601 2-411)
T2 sequence: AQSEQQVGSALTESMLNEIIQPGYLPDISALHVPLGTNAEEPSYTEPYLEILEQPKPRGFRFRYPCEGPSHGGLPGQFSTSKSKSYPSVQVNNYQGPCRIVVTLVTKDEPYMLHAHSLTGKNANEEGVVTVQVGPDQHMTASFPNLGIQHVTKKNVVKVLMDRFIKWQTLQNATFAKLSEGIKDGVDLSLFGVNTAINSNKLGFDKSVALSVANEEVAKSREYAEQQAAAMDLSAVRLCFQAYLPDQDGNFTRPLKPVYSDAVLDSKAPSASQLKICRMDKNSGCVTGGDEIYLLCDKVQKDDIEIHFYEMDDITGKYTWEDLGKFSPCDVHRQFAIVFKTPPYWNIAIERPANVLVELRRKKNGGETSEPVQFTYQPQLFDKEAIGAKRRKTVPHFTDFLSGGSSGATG

[3] = biological target: T3, GST-Nv-NF-kB (Ser allele) (Nematostella vectensis, UniProt A7UNT2 2-411)
T3 sequence: T2 sequence with Q21R, C66S, S207N, E215Q, V217A, E225K, A268E, D399E

[4] = biological target: T4, GST-Co-NF-kB (Capsaspora owczarzaki, UniProt F1ARL5 200-546)
T4 sequence: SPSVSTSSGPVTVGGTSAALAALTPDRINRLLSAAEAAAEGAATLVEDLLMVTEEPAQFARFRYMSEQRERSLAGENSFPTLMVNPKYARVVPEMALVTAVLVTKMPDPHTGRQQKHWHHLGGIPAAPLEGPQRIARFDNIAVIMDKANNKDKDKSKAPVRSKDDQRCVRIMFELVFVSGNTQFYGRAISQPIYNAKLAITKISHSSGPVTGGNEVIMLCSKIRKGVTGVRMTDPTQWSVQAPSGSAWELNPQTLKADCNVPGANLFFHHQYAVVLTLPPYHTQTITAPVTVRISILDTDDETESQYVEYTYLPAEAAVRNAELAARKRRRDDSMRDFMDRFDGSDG

[5] = biological target: T5, GST-Dm-Relish (Drosophila melanogaster, UniProt Q94527 99-473)
T5 sequence: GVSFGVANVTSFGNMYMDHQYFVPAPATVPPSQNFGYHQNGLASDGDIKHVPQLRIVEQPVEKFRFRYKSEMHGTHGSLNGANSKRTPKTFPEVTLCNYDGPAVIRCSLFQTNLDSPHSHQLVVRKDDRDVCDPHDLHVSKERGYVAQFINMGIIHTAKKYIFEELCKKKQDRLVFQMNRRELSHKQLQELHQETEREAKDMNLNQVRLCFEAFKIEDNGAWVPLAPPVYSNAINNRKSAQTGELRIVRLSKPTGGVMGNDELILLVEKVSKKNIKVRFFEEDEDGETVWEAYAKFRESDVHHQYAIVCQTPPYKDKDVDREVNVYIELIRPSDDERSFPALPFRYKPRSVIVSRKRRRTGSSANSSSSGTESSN

[6] = biological target: T6, GST-Aq-NF-kB (Amphimedon queenslandica, UniProt A9Y5G7 2-389)
T6 sequence: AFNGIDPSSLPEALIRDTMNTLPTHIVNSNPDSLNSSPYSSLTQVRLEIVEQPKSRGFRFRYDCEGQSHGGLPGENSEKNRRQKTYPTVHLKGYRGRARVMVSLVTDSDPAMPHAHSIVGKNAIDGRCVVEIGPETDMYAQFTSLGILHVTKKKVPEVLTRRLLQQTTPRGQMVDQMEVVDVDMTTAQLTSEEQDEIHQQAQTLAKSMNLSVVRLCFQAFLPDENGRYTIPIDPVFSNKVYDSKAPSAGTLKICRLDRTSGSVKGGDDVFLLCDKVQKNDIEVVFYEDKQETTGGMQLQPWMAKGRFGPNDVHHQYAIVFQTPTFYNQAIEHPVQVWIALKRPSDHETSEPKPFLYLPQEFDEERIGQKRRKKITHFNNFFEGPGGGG

Sequence	binding signal [1] [z-score]	binding signal [2] [z-score]	binding signal [3] [z-score]	binding signal [4] [z-score]	binding signal [5] [z-score]	binding signal [6] [z-score]
CCGATTAACATCAAAGTTTTCCCTGATGTTAATCGGGTCTTGATTCGCTTGACGCTGCTG	4.37	6.15	7.61	6.07	2.47	4.93
CCGATTAACATCAGGTAATTACCTGATGTTAATCGGGTCTTGATTCGCTTGACGCTGCTG	2.06	4.18	5.28		5.43	5.11
CCGATTAACATCACGGTGGGAAATGATGTTAATCGGGTCTTGATTCGCTTGACGCTGCTG	2.05	2.39		2.77		1.94
CCGATTAACATCAACTCGGGAAATGATGTTAATCGGGTCTTGATTCGCTTGACGCTGCTG	1.08	2.75		3.32		1.73
CCGATTAACATCAACCAATCCCCTGATGTTAATCGGGTCTTGATTCGCTTGACGCTGCTG	5.19	5.28	6.6	2.16	2.29	3.86
CCGATTAACATCAGGGGAAAGCATGATGTTAATCGGGTCTTGATTCGCTTGACGCTGCTG	5.49	6.83	8.3	6.79	2.4	4.54
CCGATTAACATCAGGGAAAAACCTGATGTTAATCGGGTCTTGATTCGCTTGACGCTGCTG	5.74	7.26	7.89	3.82	8.13	9.06
CCGATTAACATCACCAGTTTCCCTGATGTTAATCGGGTCTTGATTCGCTTGACGCTGCTG	2.66	3.06		3.09		2.6
CCGATTAACATCAAGGGAAAAAATGATGTTAATCGGGTCTTGATTCGCTTGACGCTGCTG	3.77	5.84	7.2	5.23	1.86	4.83
CCGATTAACATCAAATTCTCCCCTGATGTTAATCGGGTCTTGATTCGCTTGACGCTGCTG	5.65	6.62	7.76	8.72	2.37	5.21
CCGATTAACATCAAATTCCCACGTGATGTTAATCGGGTCTTGATTCGCTTGACGCTGCTG	2.06	3.63	3.63	2.77	3.95	2.61
CCGATTAACATCAAAAAATTACCTGATGTTAATCGGGTCTTGATTCGCTTGACGCTGCTG	2.19	4.07	6.92		6.23	3.3
CCGATTAACATCATGCCCGGGAATGATGTTAATCGGGTCTTGATTCGCTTGACGCTGCTG	1.55	1.27		3.51		2.72
CCGATTAACATCAATAAAGTCCCTGATGTTAATCGGGTCTTGATTCGCTTGACGCTGCTG	5.45	7.06	7.32		6.49	5.67
